Results taken from PubChem BioAssay (Tox21).
Results filed as inconclusive are left out. The source made the active and inactive calls. Calls come from the whole dose curve; as a rule, active = well fitted curve in the direction sought with a large enough effect in the repeat runs; inconclusive = weak or mixed curves; inactive = no such curve, though single readings can be large; an effect the other way counts as inactive or inconclusive.

How the values were obtained:
[1] = A CellTox Green Cytotoxicity Assay to monitor cytotoxicity in HepG2 cells - 16 hour (AID 1224876); note: nearly all actives have a fitted effect of over 45% in size
Method in brief: (§1)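 Real-time, homogeneous cytotoxicity readout: dead-cell DNA staining by CellTox Green in HepG2 monolayers, fluorescence measured at timed intervals up to 40 h of continuous compound exposure.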

[2] = A CellTox Green Cytotoxicity Assay to monitor cytotoxicity in HepG2 cells - 40 hour (AID 1224879); note: nearly all actives have a fitted effect of over 40% in size; note: potency is the fitted concentration of half-maximal effect
Method in brief: as §1

[3] = qHTS RealTime-Glo MT Cell Viability Assay in HEK293 cells - 0 hour (AID 1224880); note: nearly all actives have a fitted effect of over 45% in size; note: potency is the fitted concentration of half-maximal effect
Method in brief: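 Nonlytic bioluminescent viability monitoring. HEK293 at 600 cells/well with reagent; 5 h settle; compound transfer by pintool; plates held at 37 C and read at set time points.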

[4] = A CellTox Green Cytotoxicity Assay to monitor cytotoxicity in HEK293 cells - 8 hour (AID 1224884); note: nearly all actives have a fitted effect of over 35% in size; note: potency is the fitted concentration of half-maximal effect
Method in brief: (§2)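 Cytotoxicity was tracked continuously in HEK293 cells by a DNA-binding dye excluded from viable cells. Compounds were transferred in DMSO 5 h after seeding; fluorescence was recorded at intervals up to 40 h.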

[5] = qHTS RealTime-Glo MT Cell Viability Assay in HepG2 cells - 32 hour (AID 1224877); note: nearly all actives have a fitted effect of over 55% in size; note: potency is the fitted concentration of half-maximal effect
Method in brief: (§3)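 Tox21 10K library screened in qHTS format on HepG2 cells carrying RealTime-Glo reagents. Compounds were added after a 5 h preincubation, and the luminescent signal from continuous culture was measured repeatedly during 40 h treatment.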

[6] = A CellTox Green Cytotoxicity Assay to monitor cytotoxicity in HepG2 cells - 24 hour (AID 1224878); note: nearly all actives have a fitted effect of over 45% in size; note: potency is the fitted concentration of half-maximal effect
Method in brief: as §1

[7] = A CellTox Green Cytotoxicity Assay to monitor cytotoxicity in HEK293 cells - 32 hour (AID 1224881); note: nearly all actives have a fitted effect of over 40% in size; note: potency is the fitted concentration of half-maximal effect
Method in brief: as §2

[8] = A CellTox Green Cytotoxicity Assay to monitor cytotoxicity in HepG2 cells - 32 hour (AID 1224883); note: nearly all actives have a fitted effect of over 50% in size; note: potency is the fitted concentration of half-maximal effect
Method in brief: as §1

[9] = A CellTox Green Cytotoxicity Assay to monitor cytotoxicity in HepG2 cells - 0 hour (AID 1224882); note: nearly all actives have a fitted effect of over 35% in size
Method in brief: as §1

[10] = qHTS RealTime-Glo MT Cell Viability Assay in HepG2 cells - 16 hour (AID 1224885); note: nearly all actives have a fitted effect of over 50% in size; note: potency is the fitted concentration of half-maximal effect
Method in brief: as §3

Measured: Potency

O=C(CCN1CCC(c2ccccc2)C1)c1ccc2c(c1)OCCO2 (stereo not given)
inactive: [1] | [3] | [4]
active: [2] 26.8 µM

O=C(c1ccccc1)c1ccc(Cl)cc1
not listed: [1] | [9] | [10]
inactive: all other assays above

[Cl][Eu]([Cl])[Cl]
not listed: [1]
inactive: all other assays above

c1ccc(-c2nc3ccccc3[nH]2)cc1
not listed: [1]
inactive: all other assays above

CS(=O)(=O)c1ccc([C@@H](CC2CCCC2)C(=O)Nc2cnccn2)cc1Cl
inactive: [3]

CCC(C)(C)c1ccc(CC(C)CN2C[C@@H](C)O[C@@H](C)C2)cc1 (stereo not given in full)
active: [6] 21.3 µM | [2] 23.9 µM | [7] 23.9 µM
inactive: [3] | [9] | [10]

c1ccc2c(c1)-c1ccc3ccc4cccc5cc-2c1c3c45
active: [2] 9.52 µM
inactive: [5] | [3] | [10]

CC(=O)N(C)C
inactive: [3]

CC(CC(C)(C)C)CC(C)(C)CC(C)(C)C (stereo not given)
not listed: [1] | [5] | [8]
inactive: all other assays above

CC(=O)[C@]1(O)Cc2c(O)c3c(c(O)c2[C@@H](O[C@H]2C[C@H](N)[C@H](O)[C@H](C)O2)C1)C(=O)c1ccccc1C3=O
inactive: [3] | [7]
active: [6] 23.9 µM | [10] 12 µM

O=C(Nc1ccccc1)c1cc(Cl)ccc1O
active: [2] 49 µM
inactive: [3] | [7] | [9] | [10]

CC(C)=NNC(N)=S
not listed: [1] | [2]
inactive: all other assays above

CC1=C(/C=C/C(C)=C/C=C/C(C)=C\C(=O)O)C(C)(C)CCC1
inactive: [5] | [3] | [4]
active: [2] 55.1 µM

CC(C)(C)c1ccc(OC2CCCCC2O)cc1 (stereo not given)
active: [7] 49 µM
inactive: [5] | [3]

CCCC(=O)c1cc(O)c(O)cc1O
inactive: [5] | [2] | [3] | [7] | [4]

O=C(Nc1ccc([N+](=O)[O-])cc1)Nc1ccc([N+](=O)[O-])cc1 (tested in a mixture with another compound)
active: [2] 21.3 µM | [8] 21.3 µM
not listed: [1] | [6]
inactive: all other assays above

NCc1cccc(C2CCN(C(=O)c3ccc(C#Cc4ccccc4F)o3)CC2)c1
inactive: [3] | [9]
active: [6] 38.9 µM | [2] 43.6 µM | [7] 49 µM | [8] 43.6 µM | [10] 49 µM

Cc1ccc(S(=O)(=O)C(I)I)cc1
inactive: [9]
active: [6] 49 µM | [2] 24.5 µM | [3] 0.616 µM | [7] 24.5 µM | [4] 49 µM

Cc1c[nH]c(=O)[nH]c1=O
inactive: [3] | [7] | [9] | [4] | [10]

CCCCCCCCCCCCN1CCCC1=O
inactive: [3] | [9]

O=C1Cc2ccccc2C1
inactive: [3]

Cc1c(Cl)c(=O)oc2cc(O)ccc12
not listed: [1] | [5]
inactive: all other assays above

COc1ccc(OC)c(N=Nc2c(O)ccc3ccccc23)c1
inactive: [5] | [6] | [3] | [7] | [4]

C=C1C(CCl)(CCl)C2(Cl)C(Cl)C(Cl)C1(Cl)C2(Cl)Cl (stereo not given)
active: [7] 48.4 µM
inactive: [3] | [9]

Nc1ccc(Oc2cccc(Oc3ccc(N)cc3)c2)cc1
inactive: [5] | [6] | [2] | [7] | [8] | [4]

O=C1CCCCCCCCCCCCCC1
inactive: [5] | [3]
active: [7] 43.6 µM

CCCCCCCCCCCCCCCCCCNC(=O)OC1CCN(C(=O)OC[C@H](COC(=O)N(Cc2cccc[n+]2CC)C(=O)c2ccccc2OC)OC)CC1
active: [4] 26.8 µM
inactive: [3]

O=C(Cl)c1ccc(Cl)cc1Cl
active: [2] 54.9 µM
inactive: [3]

CCOc1ccc([N+](=O)[O-])cc1
inactive: [3] | [9] | [10]
active: [7] 44.3 µM

CCCCCCCCCCCCCCCCC(C(=O)O)C(O)(CC(=O)O)C(=O)O (stereo not given)
inactive: [5] | [3] | [7] | [9] | [4]

c1ccc(-c2ccc(C(c3ccccc3)n3ccnc3)cc2)cc1 (stereo not given)
not listed: [1] | [5] | [10]
inactive: all other assays above

Cc1cc(Br)ccc1NC(=O)CCl
inactive: [3] | [4]
active: [5] 43.6 µM

C1=CCCC1
inactive: [5] | [6] | [2] | [9] | [10]

CCCCCCCC1CCC(=O)O1 (stereo not given)
inactive: [3]

COc1cc([C@@H]2c3cc4c(cc3[C@@H](O[C@@H]3O[C@@H]5CO[C@@H](C)O[C@H]5[C@H](O)[C@H]3O)[C@H]3COC(=O)[C@H]23)OCO4)cc(OC)c1O
inactive: [3] | [7] | [9] | [4]
active: [6] 48.4 µM | [2] 48.4 µM | [8] 48.4 µM

CSc1nnc(C(C)(C)C)c(=O)[nH]1
not listed: [1] | [5]
inactive: all other assays above

COc1ccc2ccccc2c1
inactive: [3]

O=S(=O)(c1ccc(OCc2ccccc2)cc1)c1ccccc1O
inactive: [3] | [7] | [9] | [4] | [10]

COc1c(Br)cc(Br)c(C)c1Br
inactive: [3] | [7] | [9] | [4] | [10]

CC(C)(c1ccc(Oc2ccc(N)cc2)cc1)c1ccc(Oc2ccc(N)cc2)cc1
inactive: [6] | [2] | [3] | [7] | [9] | [4]

CCCC(C)C=O (stereo not given)
inactive: [6] | [2] | [3] | [7] | [9] | [4]

CCCCCCCCCCCC(=O)Cl
not listed: [1] | [4] | [5]
inactive: all other assays above
